Screens (PubChem BioAssay)
Pf Dd2 inh: inhibitors of Plasmodium falciparum Dd2 growth; P. falciparum Dd2 growth, SYBR Green, 72 h; Potency, µM (titrated, usually from 28.9 µM), for inactives: top-dose activity, negative = inhibition, actives largely listed as inhibitors; hit rate 4.3% among 120,000; active = well fitted inhibition curve with a large enough effect;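 note: plate controls were DMSO vehicle for no effect and reference drug for full effect; nearly all actives have a fitted effect of over 65% in size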
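Infected erythrocytes (Dd2, 0.3% parasitemia, 2.5% hematocrit final) are added to compound in RPMI-1640/Albumax II medium, grown 72 h at 37C in low oxygen, then lysed with saponin/Triton-X containing SYBR Green and read by fluorescence.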
* hit, by the source's call; i = inactive; [ ] = remark or other dose. The full list was thinned out, with hits kept by preference. Potency is the fitted concentration of half-maximal effect.

SMILES	Pf Dd2 inh
Cc1nc(C)c(C(=O)N2CC(C)(C)C(C)(O)C2)s1 (configuration not stated)	-19.6%
Cc1ccnc(NC(=O)C2c3ccccc3C(=O)N(CC(C)C)C23CCCC3)c1 (configuration not stated)	5.01µM*
Cn1ncc(N2CCC(CNC(=O)c3cccc(-n4cnnc4)c3)C2)cc1=O (configuration not stated)	0.4%
CCOC(=O)c1ccc2c(c1)N(CC(=O)Nc1cc(F)ccc1F)C(=O)c1ccccc1S2	-25.8%
CCOc1ccc(C(=O)N2CC(C(=O)NCCc3ccncc3)C3(CCOCC3)C2)cc1 (configuration not stated)	-2.1%
Cc1noc2c(NCCN3CCOCC3)cc(-c3cccnc3)nc12	-7.8%[44.1 µM]
CC(NC(=O)c1ccc(OC2CCN(S(=O)(=O)N(C)C)CC2)cc1)c1ccc(F)cc1 (configuration not stated)	-14.2%
CCCc1nnc(NC(=O)CSc2nnc3c4ccccc4n(CC)c3n2)s1	-22.2%
COc1ccc(-c2cc3c(=O)n(CCNC(=O)c4ccc5c(c4)OCO5)ccn3n2)cc1	i
COc1cccc(C2CNC(=O)c3nc(-c4ccc(C(=O)N(C)C)o4)[nH]c3C2)c1 (configuration not stated)	i
O=C1C(OCC2CC2)C2(CCCCC2)N1C1CCN(Cc2cccnc2)CC1 (configuration not stated)	8.91µM*
Clc1ccc(CNc2ncnc3onc(-c4ccc(Cl)cc4)c23)cc1	i
Cc1ccc(NC(=O)NCC2CCOCC2)c(Cl)c1	3.7%
O=C(c1ccncn1)N1CC(F)(F)C[C@H]1c1nc(C2CC2)no1	-24.1%
O=C(c1ccc(CC2CCCNC2)cc1)N1CCc2nc[nH]c2C1 (configuration not stated)	5.0%
Cc1cccc(C(C(=O)N2CCN(CC(=O)NC(C)C)CC2)N(C)C)c1 (configuration not stated)	-23.0%
CCc1ccc(C(=O)c2cnc3ccc(F)cc3c2S(=O)(=O)c2ccccc2)cc1	11.2µM*
CCN(CC)c1cc2c(cc1F)c(=O)c(S(=O)(=O)c1ccc(OC)cc1)cn2Cc1ccccc1	12.6µM*
CCN1CCC(c2nc3ccc(F)cc3c(=O)[nH]2)CC1	0.3%[44.1 µM]
O=C(NCc1ccc(F)cc1)N1CCCC(Cc2noc(-c3ccccn3)n2)C1 (configuration not stated)	i
COc1ccc(Cl)cc1NC(=O)c1oc2ccc(S(=O)(=O)N3CCCCC3)cc2c1C	41.3%
CCCC(=O)N1CCc2cn(C)c3cccc(c23)C1	i
COc1ccc(C(C(=O)O)N2CCN(Cc3csc(C)n3)CC2)c(C)c1 (configuration not stated)	-18.3%
Cc1noc(C)c1[S+](=O)([O-])N1CCC2(C1)C(=O)N(Cc1ccccc1)c1ccccc12 (configuration not stated)	i
COc1ccc(NC(=O)c2c(NC(=O)C(F)(F)F)sc3c2CCCCC3)cc1	3.16µM*
SMILES	Pf Dd2 inh
Cc1ccc(SCc2ccc(-c3nc(C4CCOC4)no3)o2)cc1 (configuration not stated)	-26.1%
COc1ccccc1NC(=O)CSC1=Nc2ccccc2C2=NC(CC(=O)NCc3ccccc3)C(=O)N12 (configuration not stated)	96.7%
COc1ccccc1C(=O)N1C[C@@H]2CCCN3CCC[C@@H]([C@H]23)[C@H]1CCCC(=O)N1CCOCC1	12.7%
CC(=O)Nc1ccc(NC(=O)c2cccc(CN3CCCC(C#N)C3)c2)cc1 (configuration not stated)	-10.0%
CCC1c2nccn2CCCN1C(=O)C1CCOCC1 (configuration not stated)	-3.6%
O=C1Nc2ccc(-c3ccccc3)cc2C(=O)N2CCN(C(=O)c3cccs3)C[C@H]12	-19.4%[44.1 µM]
CCOC(=O)c1c(NC(=O)/C=C/c2ccc(OC)c(OC)c2)sc(C(C)=O)c1C	39.8%
O=C(NCc1nnc2n1C(C(=O)NCc1ccc(F)cc1)CC2)c1cccnc1 (configuration not stated)	26.1%
COC(=O)[C@@H]1Cc2ncn(Cc3ccc(OC)cc3)c2CN1Cc1cccc(C#N)c1	12.6µM*
CCCc1ccc2oc(C(=O)NCCc3nncn3CC)c(C)c2c1	-20.8%
Cn1nccc1CN1CCn2c(nnc2-c2ccccc2)C1	1.0%[44.1 µM]
Cc1ccc(NC(=O)Cn2cc(C(=O)c3ccco3)c3ccccc32)cc1	11.2µM*
COc1cccc(-c2ccc(-c3nc(C4CCOC4)no3)o2)c1 (configuration not stated)	-6.1%
CCc1ccccc1N(C)C(=O)c1cc2c(Cl)nc3ccc(C)cc3c2s1	94.7%[5.79 µM]
Cc1nc2n(c1C(=O)NCCc1ccccc1)CCC(Nc1cccnc1)C2 (configuration not stated)	i
COc1ccc(OC)c(S(=O)(=O)N2CCCC(Cn3c(C)nc4cccnc43)C2)c1 (configuration not stated)	i
Cc1cc(C)c(NC(=O)Nc2csc3c2CCCC3)c(C)c1	86.3%[5.79 µM]
O=C(c1ccc2c(c1)OCO2)N1CCC2(CC1)COc1ccccc1NC2=O	15.6%
Cc1ccc(-c2cc3c(=O)n(CCNC(=O)c4cc(Cl)ccc4F)ccn3n2)c(C)c1	i
COCCNC(=O)CCSc1nc(-c2ccc(OC)cc2)cc(C(F)(F)F)n1	i
O=C(O)CC1COCCN1C(=O)c1cc(-n2cccn2)ccc1Cl (configuration not stated)	18.3%
COc1cncc(Nc2cnc3ccc(-c4cccc(CO)c4)nn23)c1	12.6µM*
c1ccc(CN2CCC(Oc3nccnc3N3CCc4ccccc43)C2)nc1 (configuration not stated)	3.98µM*
Cc1ccccc1CSc1ncc(Cl)c(C(=O)NCc2ccccc2)n1	4.9%
COc1ccc(-c2noc(C(=O)O)c2[C@@H](C)NC(=O)c2cccnc2)cc1	-23.8%[44.1 µM]
SMILES	Pf Dd2 inh
COc1ccc(NC(=O)c2c(NC(=O)COc3ccccc3)sc3c2CCCCC3)cc1	11.0%[0.594 µM]
Cc1cccc(Cn2cc(S(=O)(=O)c3ccccc3)c(=O)c3cc(F)c(N4CCOCC4)cc32)c1	8.91µM*
Cc1cccnc1C(=O)NC1CCN(c2ccc(=O)n(C)n2)CC1	-1.5%
Cc1cnc(C2CC2)n1C1CCCN(C(=O)CC(C)C)C1 (configuration not stated)	-6.6%
Cn1ccnc1C(=O)N1CCCN(S(C)(=O)=O)C(c2ccccc2)CC(=O)NCC1 (configuration not stated)	i
Cn1cccc1C(=O)N1CCCN(S(=O)(=O)c2ccccc2)CCC(=O)NCC1	-10.7%
O=C(Cn1ccccc1=O)N1CCC(N2CCSCC2)CC1	-16.7%
COc1ccc(CNC(=O)c2ccc3c(c2)N(Cc2cccc(Cl)c2)C(=O)c2ccccc2S3)c(OC)c1	11.2µM*
O=C(Cn1ccn2nc(-c3ccccc3)c(CO)c2c1=O)N1CCCc2ccccc21	-4.5%
O=C(O)c1cccc(-c2n[nH]c3c2CC(=O)N(CCOc2ccccc2)C3)c1	-12.3%[44.1 µM]
Cc1cc2c(c(=O)n(-c3ccccc3)c(=O)n2CC(=O)Nc2ccc3c(c2)OCO3)n1C	-24.0%
O=C(COc1ccccc1)Nc1ccc([C@@H](O)[C@H]2COCC(=O)N2)cc1	i
